In PubChem BioAssay (NCATS) one finds Potency and activity change, negative = inhibition data, which are given here for 38 molecules.

Where “and” joins values, the source holds several entries; their conditions need not be identical. Equal entries are not always repeated. Records with an inconclusive call do not appear. Where a call stands in place of a potency, no number is given. Calls of active or inactive are those of the source. Calls follow the shape of the full dose curve.

The nature of test [1]: Cytotoxicity counterscreen for inhibitors of SARS-CoV-2 cell entry (AID 1645845). Also: nearly all actives have a fitted effect of over 50% in size. Also: potency is read from the fitted curve at half-maximal effect. As to conditions: cell viability (SARS-CoV-2 entry assay cells); series mostly up to 57.1 µM. The method, boiled down: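 Expi293F/hACE2 cells seeded overnight; cpd pin-transferred in DMSO, 1 h preincubation, + media, 48 h 37 C 5% CO2; ATPLite 1step luminescence; normalized to cells and no cells.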

Test [2] can be described thus: Primary qHTS to identify inhibitors of SARS-CoV-2 cell entry (AID 1645846). Also: nearly all actives have a fitted effect of over 45% in size. Conditions: SARS-CoV-2 pseudovirus cell entry assay, luminescence; activity change, negative = inhibition: at 57.1 µM (top of the series) unless noted; series mostly up to 57.1 µM. The method, boiled down:
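Using luciferase-reporting pseudoviruses carrying Wuhan-Hu-1 spike, the screen tracks entry into stably ACE2-expressing cells over 48 hr. Activity is expressed relative to spike particles versus particles lacking any fusion protein.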
(qHTS replaces the single test concentration by a dilution series.)

Regarding `CCCCCCCCCCCCCCCC(=O)OC(C)C`, the Potency entry in test [1] and in test [2] was “inactive” each time.

`CN=C(NC#N)NCCSCc1nc[nH]c1C`: the Potency result in test [1] was “inactive”. In addition, in test [2], the activity change, negative = inhibition came out at 4.18%.

In the case of `COc1ccc(C(=O)NCc2ccc(OCCN(C)C)cc2)cc1OC`, the Potency result in test [1] was “inactive”. Further, in test [2], the activity change, negative = inhibition was -12.5%.

Regarding `CCCC(=O)OCOC(=O)C1=C(C)NC(C)=C(C(=O)OC)C1c1cccc(Cl)c1Cl` (stereo unspecified), the Potency entry in test [1] and in test [2] was “inactive” throughout.

Take `Cc1cc2nc3c(=O)[nH]c(=O)nc-3n(C[C@H](O)[C@H](O)[C@H](O)CO)c2cc1C`: the Potency entry in test [1] and in test [2] was “inactive” in each case.

With `Nc1ccc(S(=O)(=O)c2ccc(N)cc2)cc1`, the Potency result in test [1] and in test [2] was “inactive” in each case.

On to `Cn1c(=O)c2[nH]cnc2n(C)c1=O`, for which the Potency result in test [1] is “inactive”. Besides, in test [2], the activity change, negative = inhibition is -18.5% and -12.1%.

With `CC(C)(Sc1cc(C(C)(C)C)c(O)c(C(C)(C)C)c1)Sc1cc(C(C)(C)C)c(O)c(C(C)(C)C)c1`, the Potency result in test [1] and in test [2] was “inactive” throughout.

As for `COc1ccc(NS(=O)(=O)c2ccc(N)cc2)nn1`, the Potency entry in test [1] and in test [2] was “inactive” each time.

For `CC(C)c1ccc2oc3nc(N)c(C(=O)O)cc3c(=O)c2c1`, the Potency in test [1] was 10 µM (active). The Potency result in test [2] was “inactive”.

As for `COc1nccnc1NS(=O)(=O)c1ccc(N)cc1`, the Potency entry in test [1] and in test [2] was “inactive” throughout.

`COc1ccc(-c2ccc3cc(C(=O)O)ccc3c2)cc1C12CC3CC(CC(C3)C1)C2`: the Potency result in test [1] is “inactive”. In test [2], the activity change, negative = inhibition was -13.5% and -15.7%.

With `CC1(C)O[C@H]2CC(=O)OC[C@]23[C@H]2CC[C@@]4(C)[C@H](c5ccoc5)OC(=O)[C@H]5O[C@]54[C@]2(C)C(=O)C[C@@H]13`, the Potency entry in test [1] was “inactive”. The activity change, negative = inhibition in test [2] was -13.1%.

In the case of `CC(=O)O[C@]1(C(C)=O)CC[C@H]2[C@@H]3C[C@H](C)C4=CC(=O)CC[C@]4(C)[C@H]3CC[C@@]21C`, the Potency result in test [1] is “inactive”. The activity change, negative = inhibition in test [2] was -11.3%.

As for `CCCc1nc(C(C)(C)O)c(C(=O)OCc2oc(=O)oc2C)n1Cc1ccc(-c2ccccc2-c2nn[nH]n2)cc1`, the Potency result in test [1] is “inactive”. Also, in test [2], the activity change, negative = inhibition was -0.861%.

In the case of `CN[C@@H]1[C@@H](O)[C@@H](O[C@@H]2[C@H](O)[C@H](O[C@H]3OC(CN)=CC[C@H]3N)[C@@H](N)C[C@H]2N)OCC1(C)O` (stereo partly specified), the Potency entry in test [1] and in test [2] was “inactive” throughout.

Consider `C[C@@H]1O[C@@H]1P(=O)(O)O`, for which, in test [1], the Potency entry is “inactive”. The activity change, negative = inhibition in test [2] is 1.53% [at 27.1 µM].

In the case of `CC1CCN(CCCC(=O)c2ccc(F)cc2)CC1`, the Potency entry in test [1] is “inactive”. For the same molecule, the activity change, negative = inhibition in test [2] is -25%.

As to `C[C@]12CCC(=O)C=C1CC[C@@H]1[C@@H]2[C@@H](O)C[C@@]2(C)[C@H]1CC[C@]2(O)C(=O)COC(=O)CCC(=O)O`, the Potency entry in test [1] and in test [2] was “inactive” in each case.

In the case of `O=C(O)c1cc(=O)c2c(OCC(O)COc3cccc4oc(C(=O)O)cc(=O)c34)cccc2o1`, the Potency entry in test [1] and in test [2] was “inactive” each time.

For the molecule `CC(=O)N(CC(O)CO)c1c(I)c(C(=O)NCCO)c(I)c(C(=O)NCC(O)CO)c1I` (stereo unspecified), in test [1], the Potency result was “inactive”. In test [2], the activity change, negative = inhibition was -15%.

Regarding `Cc1onc(-c2ccccc2)c1-c1ccc(S(N)(=O)=O)cc1`, the Potency result in test [1] is “inactive”. For the same molecule, the activity change, negative = inhibition in test [2] was -25.7% and -12.6%.

`NS(=O)(=O)c1cc2c(cc1Cl)NC(CC1CCCC1)NS2(=O)=O` (stereo unspecified): the Potency entry in test [1] and in test [2] was “inactive” each time.

As to `C[C@@H]1C[C@H]2[C@@H]3C[C@H](F)C4=CC(=O)C=C[C@]4(C)[C@@]3(F)[C@@H](O)C[C@]2(C)[C@@]1(O)C(=O)CO`, the Potency result in test [1] and in test [2] was “inactive” each time.

As to `CCOC(=O)[C@H](CCc1ccccc1)N[C@H]1CCCN2CCC[C@@H](C(=O)O)N2C1=O`, in test [1], the Potency entry was “inactive”. For the same molecule, the activity change, negative = inhibition in test [2] is -27.1%.

On to `Clc1cccc(Cl)c1NC1=NCCN1`, for which the Potency result in test [1] and in test [2] was “inactive” throughout.

Turning to `C[C@H](NC(CCc1ccccc1)C(=O)O)C(=O)N1CCC[C@H]1C(=O)O` (stereo partly specified), the Potency result in test [1] and in test [2] was “inactive” in each case.

For the molecule `O=C(OCc1ccccc1)c1ccccc1`, the Potency result in test [1] and in test [2] was “inactive” throughout.

With `CN[C@@H]1[C@H](O)[C@H](NC)[C@H]2O[C@@]3(O)C(=O)C[C@@H](C)O[C@H]3O[C@@H]2[C@H]1O`, the Potency result in test [1] and in test [2] was “inactive” each time.

As to `COc1ccc(C2C(=O)c3ccccc3C2=O)cc1`, the Potency entry in test [1] and in test [2] was “inactive” in each case.

On to `Cc1cccc(C)c1NC(=O)c1cc(S(N)(=O)=O)c(Cl)cc1O`, for which the Potency entry in test [1] is “inactive”. In test [2], the activity change, negative = inhibition was -7.8%.

As to `COc1c2occc2cc2ccc(=O)oc12`, the Potency entry in test [1] and in test [2] was “inactive” throughout.

Consider `CC(=O)N(c1onc(C)c1C)S(=O)(=O)c1ccc(N)cc1`, for which the Potency entry in test [1] and in test [2] was “inactive” in each case.

As to `Cc1ccc(-c2ncc(Cl)cc2-c2ccc(S(C)(=O)=O)cc2)cn1`, the Potency entry in test [1] and in test [2] was “inactive” each time.

In the case of `N[C@@H](Cc1cc(I)c(Oc2ccc(O)c(I)c2)c(I)c1)C(=O)O`, the Potency result in test [1] and in test [2] was “inactive” throughout.

Regarding `COc1cc(/C=C/C(=O)O[C@H]2CC[C@]34C[C@]35CC[C@]3(C)[C@@H]([C@H](C)CCC=C(C)C)CC[C@@]3(C)[C@@H]5CC[C@H]4C2(C)C)ccc1O`, the Potency result in test [1] and in test [2] was “inactive” throughout.

`CCCCCCCCCCCCCCCCCCO`: the Potency result in test [1] was “inactive”. Besides, in test [2], the activity change, negative = inhibition is 0.247%.

Take `C/C(=C(\CCO)SS/C(CCO)=C(\C)N(C=O)Cc1cnc(C)nc1N)N(C=O)Cc1cnc(C)nc1N`: the Potency entry in test [1] is “inactive”. Moreover, in test [2], the activity change, negative = inhibition is -31.6%.
